Experimental data from PubChem BioAssay AID1159580 (chemical genetic matrix, 2015).
“And” between values parts separate entries of the source, which are not always exact repeats. Equal values may be shown once. Among all 5,500 compounds or so, about 2,000 (36%) were called active. Roughly 18% stayed inconclusive and do not appear here. Cut-off read from the data, not from the text of the source: active = normalized growth mostly below about 0.91 (no sharp cut-off); inconclusive = no clear call, values can overlap the other calls; inactive = mostly above about 0.92. The list shows a part of the results.

Assay: chemical genetic growth profiling, strain panel (AID 1159580);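 note: tested at 20 µM; growth read once vehicle control cultures reached saturation at 30 °C; 1 = growth at the plate median or of vehicle wells; lower values mean less growth of the strain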
Details: S. cerevisiae deletion strains, growth OD

Measured: normalized growth

CC(C)NCC(O)c1cc(O)cc(O)c1 (stereo not drawn)
inactive: locus YAL013W, strain DEP1, active compounds read low 1.03 | locus YAL021C, strain ccr4, active compounds read low 0.974 | locus YAL026C, strain drs2, active compounds read low 1 | locus YAL030W, strain snc1, active compounds read low 0.994 | locus YAL040C, strain CLN3, active compounds read low 1.02 | locus YBL061C, strain skt5, active compounds read low 0.991 | locus YBR009C, strain hhf1, active compounds read low 1.01 | locus YBR021W, strain FUR4, active compounds read low 1.02 | locus YBR023C, strain chs3, active compounds read low 0.984 | locus YBR171W, strain sec66, active compounds read low 0.998 | locus YBR229C, strain ROT2, active compounds read low 1 | locus YBR231C, strain swc5, active compounds read low 0.993 | locus YBR279W, strain paf1, active compounds read low 0.992 | locus YCL011C, strain gbp2, active compounds read low 0.982 | locus YCL016C, strain dcc1, active compounds read low 0.976 | locus YCL029C, strain bik1, active compounds read low 0.983 | locus YCL061C, strain MRC1 (second series), active compounds read low 1.01 | locus YCL061C, strain MRC1, active compounds read low 0.991 | locus YCL069W, strain vba3, active compounds read low 0.992 | locus YCR088W, strain abp1, active compounds read low 0.994 | locus YDL005C, strain med2, active compounds read low 1 | locus YDL035C, strain GPR1, active compounds read low 1.01 | locus YDL040C, strain nat1, active compounds read low 0.994 | locus YDL074C, strain BRE1, active compounds read low 1.01 | locus YDL101C, strain DUN1, active compounds read low 1 | locus YDL134C, strain PPH21, active compounds read low 1.01 | locus YDL185W, strain tfp1, active compounds read low 0.964 | locus YDL192W, strain arf1, active compounds read low 0.984 | locus YDR001C, strain nth1, active compounds read low 0.983 | locus YDR069C, strain doa4, active compounds read low 1.01 | locus YDR101C, strain arx1, active compounds read low 1.02 | locus YDR137W, strain rgp1, active compounds read low 0.977 | locus YDR150W, strain NUM1, active compounds read low 0.996 | locus YDR159W, strain sac3, active compounds read low 1.03 | locus YDR162C, strain NBP2, active compounds read low 1.01 | locus YDR195W, strain ref2 0.982 | locus YDR297W, strain sur2, active compounds read low 0.989 | locus YDR318W, strain mcm21, active compounds read low 0.982 | locus YDR334W, strain swr1, active compounds read low 0.974 | locus YDR335W, strain msn5, active compounds read low 1 | locus YDR363W, strain ESC2, active compounds read low 1.05 | locus YDR388W, active compounds read low 1 | locus YDR392W, strain spt3, active compounds read low 0.928 | locus YDR502C, strain sam2, active compounds read low 0.993 | locus YEL003W, strain gim4, active compounds read low 1 | locus YEL037C, strain rad23, active compounds read low 0.989 | locus YEL061C, strain CIN8 (second series), active compounds read low 0.98 | locus YEL061C, strain CIN8, active compounds read low 0.995 | locus YER002W, strain NOP16, active compounds read low 0.991 | locus YER015W, strain faa2, active compounds read low 0.988 | locus YER016W, strain bim1, active compounds read low 0.999 | locus YER110C, active compounds read low 0.973 | locus YER111C, strain swi4, active compounds read low 0.978 | locus YER155C, strain BEM2 (second series), active compounds read low 1 | locus YER155C, strain BEM2, active compounds read low 1 | locus YER167W, strain BCK2, active compounds read low 0.995 | locus YFR010W, strain ubp6, active compounds read low 0.992 | locus YGL078C, strain dbp3, active compounds read low 0.969 | locus YGL086W, strain mad1, active compounds read low 1.01 | locus YGL167C, strain pmr1, active compounds read low 0.991 | locus YGL173C, strain kem1, active compounds read low 1 | locus YGL227W, strain vid30, active compounds read low 0.995 | locus YGL240W, strain doc1, active compounds read low 1.01 | locus YGL248W, strain PDE1, active compounds read low 1 | locus YGL253W, strain hxk2, active compounds read low 0.974 | locus YGR135W, strain pre9, active compounds read low 0.949 | locus YGR229C, strain SMI1, active compounds read low 1.03 | locus YGR252W, strain gcn5, active compounds read low 0.963 | locus YHR013C, strain ard1, active compounds read low 0.961 | locus YHR027C, strain rpn1, active compounds read low 1.02 | locus YHR030C, strain SLT2, active compounds read low 1.01 and 0.952 | locus YHR079C, strain IRE1 (second series), active compounds read low 0.988 | locus YHR079C, strain IRE1, active compounds read low 0.964 | locus YHR094C, strain hxt1, active compounds read low 1 | locus YHR129C, strain ARP1, active compounds read low 1 | locus YHR142W, strain chs7, active compounds read low 0.967 | locus YHR200W, strain rpn10, active compounds read low 0.985 | locus YIL066C, strain RNR3, active compounds read low 0.997 | locus YIL073C, strain SPO22, active compounds read low 0.938 | locus YIL125W, strain kgd1, active compounds read low 1.01 | locus YIR030C, strain dcg1, active compounds read low 0.978 | locus YJL092W, strain hpr5, active compounds read low 0.988 | locus YJL095W, strain BCK1 (second series), active compounds read low 0.994 | locus YJL095W, strain BCK1, active compounds read low 0.986 and 0.963 | locus YJL115W, strain asf1, active compounds read low 0.977 | locus YJL129C, strain trk1, active compounds read low 0.983 | locus YJL134W, strain LCB3, active compounds read low 1.01 | locus YJL154C, strain vps35, active compounds read low 1.02 | locus YJL164C, strain tpk1, active compounds read low 0.993 | locus YJL166W, strain qcr8, active compounds read low 0.974 | locus YJL168C, strain set2, active compounds read low 0.999 | locus YJL187C, strain SWE1 (second series), active compounds read low 0.995 | locus YJL187C, strain SWE1, active compounds read low 0.987
